LASV entry inh: blocks Lassa virus binding to or entry into cells. Lassa virus pseudotype entry inhibition, cell reporter. Potency, µM (doses to about 37.9 µM), for inactives: top-dose activity change, negative = inhibition, hits mostly inhibitors. actives 1.2% (n = 300,000); calls by dose curve; tested in HEK293 cells; note: potency is the fitted concentration of half-maximal effect; % is set by controls: 0 for no effect and ±100 for the full control effect; nearly all actives have a fitted effect of over 50% in size
CHX counter: affects cycloheximide protein synthesis inhibition readout, counter-screen. max response, %. actives 12% (n = 300,000). cell reporter, cycloheximide protein synthesis inhibition counterscreen; in the data active = max response mostly above about 13%, no sharp cut-off; inactive = mostly below about 14%; note: read at 38.3 µM for the half of the compounds with a filed dose; 0% is about no effect
VACV Venus inh: inhibitors of vaccinia virus (Venus reporter); Vaccinia virus Venus reporter expression, fluorescence; Potency, µM (highest dose often 36.5 µM), without a hit: at the top dose activity change, negative = inhibition, hits mostly inhibitors; actives 0.46% (n = 330,000); calls by dose curve; tested in A549 cells; note: potency is the fitted concentration of half-maximal effect; % is set by controls: 0 for no effect and ±100 for the full control effect; nearly all actives have a fitted effect of over 30% in size
VACV mCherry inh: vaccinia inhibition (mCherry reporter); Vaccinia virus mCherry reporter infection, fluorescence; Potency, µM (titrated, usually from 36.5 µM), inactives show at the top dose activity change, negative = inhibition, hits mostly inhibitors; actives 0.63% (n = 310,000); calls by dose curve; tested in A549 cells; note: potency is the fitted concentration of half-maximal effect; % is set by controls: 0 for no effect and ±100 for the full control effect; nearly all actives have a fitted effect of over 35% in size
Marburg entry inh: blocks Marburg virus binding to or entry into cells | Marburg virus pseudotyped entry inhibition, cell reporter | AID 540276 | actives 1.8% (n = 300,000) | Potency, µM (titrated, usually from 37.8 µM), for inactives: at the highest dose activity change, negative = inhibition, usual class: inhibitors; calls by dose curve; tested in HEK293 cells; note: potency is the fitted concentration of half-maximal effect; % is set by controls: 0 for no effect and ±100 for the full control effect
Shiga toxin inh: Shiga toxin inhibition. actives 9.2% (n = 290,000). Vero cells, Shiga toxin protein synthesis inhibition reporter. inhibition, % at 38.7 µM; in the data active = inhibition mostly above about 28%, no sharp cut-off; inactive = mostly below about 43%; note: 0% is about no effect
An asterisk follows results filed as active; i = inactive; u = inconclusive; x = no result given; + = active, no number; [ ] = another dose, or the depositor's remark. This is one part of a sample in which hits are shown more often than they occur.

SMILES	LASV entry inh	CHX counter	VACV Venus inh	VACV mCherry inh	Marburg entry inh	Shiga toxin inh
C/C(=N\NC(=S)Nc1ccccc1)c1c(O)n(C)c(=O)n(C)c1=O	u	42*	x	x	3%	+
CC(C)OCCOc1ccc2oc(-c3ccco3)cc(=O)c2c1	2%	19*	-25%	-28%	1%	27
O=C(COc1ccc2ccc(=O)oc2c1)Nc1nccs1	x	64*	x	x	x	68*
Cc1ccc(-c2nnn3c2nc(NCCc2ccccc2)c2ccccc23)cc1	10%[46.1 µM]	x	5%	12%	u	x
Cc1ccc(NC(=O)CN(Cc2ccco2)Cc2ccccc2O)cc1C	u	26*	-13%	-29%	u	59*
CN(C)C(=O)c1ccc(SC(=S)NCc2ccccc2)cc1	x	x	-27%	-6%	x	x
CC(C)CSC1=NSC2=NC(=O)/C(=C\c3cccs3)C(=N)N12	u	68*	-8%	i	u	102*
CN(C(=O)c1ccc2c(=O)n3c(nc2c1)CCCCC3)c1ccccc1Cl	2%	19*	-15%	6%	0%[46.1 µM]	24
O=c1c2ccccc2nc2sc3ccccc3n12	16%	20*	-10%	-6%	u	97*
Cc1cccc(NC2=C(NCCO)C(=O)c3ccccc3C2=O)c1	3%	2	-5%	i	41%	25
COC(=O)c1ccc(NC(=O)CSc2cn(CC(=O)N3CCCCCC3)c3ccccc23)cc1	-18%[46.1 µM]	x	-8%	-10%	x	x
Cc1ccc(/C(N)=N/OC(=O)CCC2CCCCC2)cc1	-3%	14*	x	x	u	38
C/C(=N\NC(=O)c1cccc([N+](=O)[O-])c1)c1cccc(NC(=O)C2CC2)c1	-13%	17*	9%	-10%	2%[46.1 µM]	14
Cc1cc(C)cc(OCCSc2nc3ccc(NC(=O)c4ccc5c(c4)OCO5)cc3s2)c1	12%[46.1 µM]	x	-11%	-7%	-8%[46.1 µM]	x
CCOC(=O)CN1C(=O)S/C(=C\c2ccc(-c3ccc(C(=O)O)c(Cl)c3)o2)C1=O	x	2	x	x	x	-4
CC(=O)OC[C@H]1O[C@H](C/C=N/OC[C@@H](C)[C@H](OCc2ccccc2)C(C)C)C=C[C@@H]1OC(C)=O	x	x	x	x	-10%[14.2 µM]	x
COc1ccc(/C=C(\NC(=O)c2ccc(OC)cc2)C(=O)Nc2ccc(C(=O)O)cc2)cc1	3%[46.1 µM]	1	-3%	-1%	10%[46.1 µM]	1
CN(C)S(=O)(=O)c1cccc(NC(=O)COC(=O)/C=C/c2ccco2)c1	5%	2	-10%	-11%	u	-3
Cc1ccccc1NC(=O)C(=O)NCC(c1ccc2c(c1)OCO2)N1CCN(c2ccccc2)CC1 (stereo unspecified)	10µM*	x	-12%	i	x	x
CC(Oc1ccccc1)C(=O)N[C@@H]1C(=O)N2C(C(=O)OCC3CCCCC3)C(C)(C)S[C@H]12 (stereo partly specified)	x	x	-9%	i	x	x
CCC(C)C(=O)Nc1nc2ccc(OC)cc2s1 (stereo unspecified)	u	42*	-19%	i	u	71*
O=C(Nc1cccc2ccccc12)/C(=C/c1ccc([N+](=O)[O-])cc1)NC(=O)c1ccccc1	-1%	1	x	x	-4%	-3
O=c1c2cc(NC(=S)NCc3cccnc3)ccc2nc2n1CCCCC2	0%[46.1 µM]	22*	-15%	-5%	u	69
CC(=O)NC(C)c1nc2ccccc2n1Cc1ccccc1Cl (stereo unspecified)	-1%[46.1 µM]	x	-5%	-5%	-2%[46.1 µM]	x
O=C(O)C1CC=CCC1C(=O)Nc1ccc2c(c1)OCCO2 (stereo unspecified)	5%	61*	-11%	-17%	-2%[46.1 µM]	36*
SMILES	LASV entry inh	CHX counter	VACV Venus inh	VACV mCherry inh	Marburg entry inh	Shiga toxin inh
CSc1nsc(SCC(=O)N2CCCCC2)n1	25%	53*	-10%	-25%	u	93*
CCCN(CCC)S(=O)(=O)c1cccc(C(=O)N=c2sccn2C)c1	-11%	-2	-20%	-25%	-20%	7
Cc1nc2nc(SCC(=O)c3cccc([N+](=O)[O-])c3)[nH]c2cc1Br	28%	31*	-11%	i	3%	30*
O=C(NCCCCc1ccccc1)c1nn(-c2ccccc2)nc1CO	-18%[46.1 µM]	x	-4%	-1%	-9%[46.1 µM]	x
CCCCCCNC(=O)O[C@H]1C[C@@H]2C(=O)N(c3ccccc3)C(=O)[C@@H]2[C@@H]2CN(S(=O)(=O)c3ccc(C)cc3)C[C@]12O	x	x	-12%	i	x	x
CCOc1ccc(-n2cc(-c3ccccc3)c3c(NC4CCCC4)ncnc32)cc1	9%[46.1 µM]	x	-9%	-15%	x	x
O=C(NC1=NCCS1)c1cccs1	2%	-3	1%	x	-2%	11
COc1ccccc1C(=O)O/N=C(\N)c1ccccn1	u	22*	15%	i	3.5µM*	34
CN(CC(=O)NCc1ccc(F)cc1)S(=O)(=O)c1ccc(Br)s1	-14%	23	-18%	u	0%[46.1 µM]	27
COc1ccc(NC(=O)n2nc(OC(=O)c3cccs3)cc2N)cc1	x	33*	-8%	i	x	51*
COc1cc(/C=N/N=C2/C(=O)Nc3ccccc32)ccc1O	16%	23*	-9%	-17%	u	0
CCOc1ccc(CCNC(=O)COC(=O)c2ccc(OC(C)C)cc2)cc1OCC	-3%	x	-20%	-12%	-1%	x
O=S(=O)(/C(=C/c1ccc(C(F)(F)F)cc1)c1nc2ccccc2[nH]1)c1ccccc1	u	-2	10µM*	10µM*	11µM*	-6
Cc1ccc(O)c(-c2cc(-c3ccccc3F)[nH]n2)c1	-2%	35*	u	x	25%	104*
CC1(C)CCc2cc(-c3ccnc(=S)[nH]3)ccc2O1	u	42*	-4%[7.34 µM]	-5%[7.34 µM]	u	53*
COc1ccccc1NC(CC(=O)c1ccccc1)C(=O)OCC(=O)c1ccc(Br)cc1 (stereo unspecified)	5%	102*	-6%	-10%	u	115*
Cc1cccn2c(=O)c3cc(C(=O)Nc4ccc(Cl)c(Cl)c4)sc3nc12	2%[46.1 µM]	x	-2%	-6%	u	x
Cc1cc(C(=O)CSc2ccc3c(c2)OCCO3)c(C)n1C1CC1	u	67*	-2%	-9%	u	92*
CCOC(=O)c1nc(C)sc1-c1ccnn1S(=O)(=O)c1ccc(Cl)cc1Cl	-3%	29*	-24%	-7%	-21%	36
Cc1cc2oc(C(=O)N(Cc3ccc(N(C)C)cc3)CC3CCCO3)c(C)c2cc1Cl (stereo unspecified)	u	x	-22%	u	-1%[46.1 µM]	x
Cc1nnc(NCCc2ccccc2)c2ccccc12	23%[46.1 µM]	42*	0%	-2%	u	132*
CN(C)S(=O)(=O)c1ccc(NC(=O)C2CCCN(C(=O)c3ccc(Cl)cc3)C2)cc1 (stereo unspecified)	3%	-6	-27%	-10%	-3%	-9
CCOC(=O)c1ccc(NC(=O)Nc2ncc(Cl)cc2Cl)cc1	x	17*	x	x	x	22
Cn1cc(-c2cc3n(n2)CCC(=O)N3CC(=O)NCc2ccc(Cl)cc2)c2ccccc21	-8%[46.1 µM]	x	1%	-17%	x	x
CCC(=O)Nc1cccc(-c2nnc(-c3cccc(NC(=O)CC)c3)o2)c1	-15%	12	-7%	i	u	-7

High-throughput results deposited in PubChem BioAssay by National Center for Advancing Translational Sciences (NCATS).
